# Only some compounds are listed: those with a hit (about 12% of all), similar ones and a draw of the others.
# Shiga toxin inh – inhibitors of Shiga toxin in Vero cells; hit rate 9.2% among 290,000; AID 2315; Vero cells, Shiga toxin protein synthesis inhibition reporter; inhibition, % at 38.7 µM; in the data active = inhibition mostly above about 28%, no sharp cut-off; inactive = mostly below about 43%
# CHX counter – counter-screen hit for Shiga toxin inhibitors, cycloheximide | cell reporter, cycloheximide protein synthesis inhibition counterscreen | hit rate 12% among 300,000 | max response, %; in the data active = max response mostly above about 13%, no sharp cut-off; inactive = mostly below about 14%; note: read at 38.3 µM for the half of the compounds with a filed dose
# Marburg entry inh – Marburg virus entry inhibition; hit rate 1.8% among 300,000; Marburg virus pseudotyped entry inhibition, cell reporter; Potency, µM (top dose mostly 37.8 µM), actives largely listed as inhibitors; AID 540276; calls by dose curve; tested in HEK293 cells
# Lassa entry inh – Lassa virus entry inhibition; Lassa virus pseudotype entry inhibition, cell reporter; Potency, µM (top dose mostly 37.9 µM), most hits filed as inhibitors; hit rate 1.2% among 300,000; calls by dose curve; tested in HEK293 cells; note: nearly all actives have a fitted effect of over 50% in size
# Hits are given with their value; – = inactive; ? = inconclusive; · = not tested or not shown.
SMILES,Shiga toxin inh,CHX counter,Marburg entry inh,Lassa entry inh
COc1ccc(C(=O)Nn2c(SCC(=O)N3CCC(C)CC3)nc3ccccc3c2=O)cc1,–,–,1.6µM,8.2µM
Cc1cc(NC(=O)C2CC2)n(-c2nc3ccccc3s2)n1,36.5,18.1,?,–
CN(C)c1cccc(C(=O)Nc2cccc(F)c2)c1,68,41,?,?
Cc1cc(C(C)(C)C)cc(C)c1CCNC(=O)c1ccc[n+]([O-])c1,–,–,0.631µM,3.16µM
COc1ccccc1NCc1nnc(-c2ccccc2)o1,–,20,–,–
COc1ccccc1-c1c(C)nn2c(-c3ccccc3)cc(C)nc12,–,–,?,?
Cc1ccc(CN2[C@@H](CC3CCCCC3)COCCS2(=O)=O)cc1,–,–,·,·
CN(C)c1cccc(C(=O)OCC(=O)NCC2CCCO2)c1 (stereo not drawn),–,–,–,–
COc1cc(NC(=S)NCc2cccs2)cc(OC)c1,–,–,–,–
Cc1ccc2c(c1)N(CC(=O)NC1CCCC1)C(=O)c1cccnc1O2,–,–,·,·
O=C(c1cccs1)c1sccc1Cc1ccccc1,·,·,–,?
CCOc1ccccc1N(C)C(=O)Cn1cnc2sc(C)c(S(=O)(=O)N3CCC(C)CC3)c2c1=O,·,·,–,–
Cc1ccsc1/C=N/n1cnnc1,–,–,–,–
O=C(Nn1cnc2ccccc2c1=O)c1ccccc1F,–,11.2,·,·
NNC(=O)c1ccc(COc2ccc3ccccc3c2)cc1,45.4,34.8,·,·
CCN(CC)S(=O)(=O)c1cccc(-c2cn3cc(C)ccc3n2)c1,98,66,–,–
CC(C)C(=O)Nc1cccc(S(=O)(=O)c2cccc(NC(=O)C(C)C)c2)c1,–,–,?,0.63µM
N/C(CN1CCSCC1)=N\OCc1c(F)cccc1Cl,49,–,–,–
COc1ccc(OCC(=O)Nc2ccc(C)cc2)cc1,60,26,–,–
CCN1CCN(c2ccc(S(=O)(=O)N3CCOCC3)cc2NC(=O)/C=C/c2ccc([N+](=O)[O-])cc2)CC1,·,·,?,–
COc1cccc(-c2cc(C(=O)NC3CCCC3)no2)c1,145.1,46.5,–,·
Cc1ccccc1OCC(O)CN1CCN(CC(O)COc2ccccc2C)C(C)C1 (stereo not drawn),–,–,?,?
O=C(Nc1nc2ccccc2s1)C1CCN(C(=O)c2ccco2)CC1,–,–,?,–
COc1ccc(CNC(=S)Nc2cccc(C)c2)cc1,–,–,?,–
CCOCC(=O)Nc1c(C(=O)Nc2ccc3c(c2)OCCO3)oc2ccccc12,126.4,36.9,?,?
SMILES,Shiga toxin inh,CHX counter,Marburg entry inh,Lassa entry inh
C=CCNC(=O)NC(=O)COC(=O)/C=C/c1cccc([N+](=O)[O-])c1,–,–,–,–
CCCCC(=O)Nc1ccccc1CC,–,–,–,?
O=C(Nc1ccc(OC(F)F)c(Cl)c1)c1cccc(OC(F)F)c1,66.6,42.8,?,–
Cc1ccc(OCC(=O)Nc2ccccc2C(N)=O)cc1,·,35,–,?
Cc1cc2c3c([nH]c2cc1S(=O)(=O)N1CCC2(CC1)OCCO2)CCCC3=O,–,–,·,·
O=c1cc(-c2ccccc2)nc2n1Cc1ccccc1-2,–,–,–,?
Cc1cccc(/C=N/NC(=O)C(C)Nc2cccc3ccccc23)n1 (stereo not drawn),–,16,–,–
N#C/C(=C\c1ccc(OC(=O)c2cccs2)cc1)c1nc2ccccc2[nH]1,145,58,–,–
CCOc1ccc(C(=O)NCC(=O)OCc2csc(-c3ccccc3)n2)cc1,–,–,–,–
CCN1/C(=C2\OC(=S)N(C)C2=O)Sc2ccccc21,40.0,13.9,–,–
COc1cccc(N=Nc2c(O)[nH]c(=S)[nH]c2=O)c1,47,31,·,·
COCc1nnc(NC(=O)C(C)C)s1,–,–,–,–
Cc1cc(NC(=O)c2ccccc2F)n(-c2nc3ccccc3[nH]2)n1,–,–,–,–
Cn1c(CSc2nc3ccccc3n2C)nc2ccccc21,–,19,?,–
COc1ccc(NC(=O)c2cc3ccccc3[nH]2)cc1,64,40,·,·
COc1ccc(CCNC(=O)COc2ccc3c(C)cc(=O)oc3c2)cc1,·,·,–,–
CCOc1ccc(C(=O)c2nc3c(n2O)CCCCC3)cc1,–,–,–,–
COc1ccc(NS(=O)(=O)c2ccc3c(c2)NC(=O)CC(=O)N3)cc1OC,–,–,–,–
O=C1/C(=C/c2ccco2)Cc2ccccc21,78.1,54.1,?,?
CC1=NN(c2nc(-c3ccccc3)cs2)C(=O)C1,–,16,–,–
CC1(C)CC(=O)C2=C(C1)NC(SCC(=O)Nc1ccccc1)=C(C#N)C2c1ccco1 (stereo not drawn),–,–,14.1µM,?
c1ccc2[nH]c(N3CCOCC3)nc2c1,–,–,–,–
CCCc1ccc(OC(C)C(=O)Nc2sc3c(c2C(=O)OC)CCCCC3)cc1 (stereo not drawn),·,·,–,–
O=C(NCc1cccnc1)c1ccc(-c2cc3ccccc3oc2=O)cc1,67,39,·,·
COc1ccc(OC)c2nc(-c3ccc4c(c3)OCO4)ccc12,105,62,?,?
SMILES,Shiga toxin inh,CHX counter,Marburg entry inh,Lassa entry inh
Cc1ccsc1/C=N/NS(=O)(=O)c1ccc([N+](=O)[O-])cc1,–,47.9,–,–
Cc1cc(-c2ccc(C(=O)O)s2)cnc1N,76,43,·,·
COc1cc(NC(=O)NC2Cc3ccccc3C2)cc(OC)c1,53,20,·,·
COC(=O)c1c(C)[nH]c(C(=O)OCc2ccc(F)cc2)c1C,134,78,–,–
O=C(CSc1nc2ccccc2[nH]1)N1c2ccccc2Sc2ccccc21,–,–,?,–
CCCOc1ccc(C(=O)C(CN2CCCC2)c2ccccc2)cc1 (stereo not drawn),–,–,?,?
COc1ccc2c(c1)CC/C2=N\OC(=O)c1cccc(C)c1,138.6,51.9,?,?
Cc1cc(Nc2ccc(Br)cc2)nc(-c2ccccc2O)n1,–,–,·,·
CN(C)c1ccc(/C=C2/C=C(c3ccc4c(c3)CCCC4)OC2=O)cc1,–,–,·,·
Cc1cc(C)nc(Sc2ncnc3c2oc2ccccc23)n1,50.3,–,–,–
Cc1ccc(OCC(=O)Nc2cccc(-c3nc4ccccc4s3)c2)cc1,·,·,–,–
Cc1[nH]c2ccc(C(=O)Nc3ccc(F)cc3)cc2c1C,·,·,·,–
O=C(c1ccc([N+](=O)[O-])o1)N1CCN(c2nc3c(F)cc(F)cc3s2)CC1,·,·,?,–
c1ccc(OCCSc2nc3ccccc3o2)cc1,98.9,21.5,–,–
CCOc1cc(N2CCOCC2)c(OCC)cc1NS(=O)(=O)c1cc(NC(C)=O)ccc1OC,–,–,–,–
c1coc(CN(Cc2ccco2)c2ncnc3c2oc2ccccc23)c1,–,18.6,?,?
CC(C)(C)c1ccc(OCC(=O)O/N=C(\N)c2ccncc2)cc1,·,·,–,–
CCOC(=O)c1[nH]c(C)c(C(=O)OCCOc2cccc(C)c2)c1C,–,22,?,–
CCOc1ccc2nc(NC(=O)c3ccc(OCC4CCCO4)cc3)sc2c1 (stereo not drawn),35.8,34.6,–,–
COc1ccc(CN2COc3ccc4c(-c5ccccc5)cc(=O)oc4c3C2)cc1OC,·,·,–,–
O=S(=O)(c1ccc(-c2csc(-c3cccnc3)n2)cc1)N1CCOCC1,–,–,?,–
